GALR2 agonist: agonists of human galanin receptor 2 (GALR2); O43603; GALR2-expressing cells, agonist activation read-out; activation, % (test concentration not listed); 0.48% of 140,000 active; in the data active = activation above about 5%, passing the limit was not always enough
Target sequence (O43603 whole entry, looked up): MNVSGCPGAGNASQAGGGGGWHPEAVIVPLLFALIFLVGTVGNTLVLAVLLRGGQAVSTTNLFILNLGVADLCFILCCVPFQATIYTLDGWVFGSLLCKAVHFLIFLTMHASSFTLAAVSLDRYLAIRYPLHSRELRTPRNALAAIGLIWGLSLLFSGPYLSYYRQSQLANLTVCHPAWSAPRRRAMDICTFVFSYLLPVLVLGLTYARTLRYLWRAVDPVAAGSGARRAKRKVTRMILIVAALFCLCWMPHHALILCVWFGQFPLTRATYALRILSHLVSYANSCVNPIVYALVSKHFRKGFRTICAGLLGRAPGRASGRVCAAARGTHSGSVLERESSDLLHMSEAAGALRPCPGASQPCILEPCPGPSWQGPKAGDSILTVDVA
S1P2 blocker: S1P2 (human) receptor antagonism; O95136; cell-based S1P2 antagonist assay, inhibition at 5 uM; inhibition, % at 5 µM; 0.21% of 97,000 active; in the data active = inhibition above about 45%;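 note: CRE beta-lactamase reporter cells expressing human S1P2 stimulated with S1P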
MRP resist rev: MRP-mediated drug resistance reversal; H69AR cells + 2 uM doxorubicin, CellTiter-Glo, 72 h; differential viability (reversal), % at 10 µM; 0.04% of 85,000 active;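 active = viability drop by adding the cancer drug above about 55%, with treated viability meeting a 40% cutoff, limit read from the data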;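 note: larger differential means the compound sensitizes cells more to doxorubicin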
MRP1 act: activators of MRP-1; H69AR cells + doxorubicin, viability rescue, CellTiter-Glo; viability increase, % at 10 µM; 0.61% of 140,000 active; AID 799;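 active = viability gain under doxorubicin at or above a set limit, the compound median plus 3 SD, cut at about 4.7% in these data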;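 note: MRP-1 overexpressing cells given doxorubicin 25 µM after compound pretreatment; 18-22 h compound pretreatment then 72 h with doxorubicin before readout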
GALR2 antag: blocks the human galanin receptor 2. GALR2-expressing cells, antagonist mode. inhibition, % at 4 µM. 0.39% of 140,000 active;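 note: cells stimulated with galanin 1-16 at roughly its EC80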
S1P2 agonist: agonists of human S1P2 receptor; S1P2-expressing cell line, agonist reporter read-out; activation, % at 4.5 µM; 0.46% of 97,000 active; AID 729; in the data active = activation above about 16%
GALR2 ag confirm: GALR2 (human) agonism confirmed. shares compounds with GALR2 agonist. GALR2-expressing cells, agonist activation. activation, % at 5.6 µM. 10% of 460 active. AID 864; in the data active = activation above about 8.4%
BLA act counter: beta-lactamase activation, GALR2 counterscreen; shares compounds with GALR2 agonist; activation, % at 5.6 µM; CHO NFAT-bla reporter, beta-lactamase FRET activation; 10% of 460 active;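 active = activation above the screen-wide mean activation plus 3 SD, cut at about 8% in these data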
GALR2 blk conf: GALR2 (human) antagonism confirmed | shares compounds with GALR2 antag | GALR2-expressing cells, antagonist mode, inhibition | inhibition, % at 4 µM | 60% of 480 active;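 note: cells stimulated with galanin at about its EC80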
BLA inhib ctr: inhibits beta-lactamase reporter in GALR2 antagonist counterscreen; 36% of 480 active; CHO NFAT-BLA reporter, beta-lactamase FRET, thapsigargin-stimulated; inhibition, % at 4.2 µM; shares compounds with GALR2 antag;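 active = inhibition above the mean inhibition across tested compounds plus 3 SD, cut at about 27% in these data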
Numbers stand for hits; – = inactive; · = not tested or not shown. A selection: hits, their analogues and other compounds. The true share with any hit is near 1.7%. Cut-off read from the data, not from the text of the source, unless noted: active = inhibition above about 27%; inactive = the rest.

SMILES	GALR2 agonist	S1P2 blocker	MRP resist rev	MRP1 act	GALR2 antag	S1P2 agonist	others
CCOC(=O)c1nc2ccccc2c(=O)n1-c1cccc(C)c1	–	–	·	–	–	–
COc1ccc(OCC(=O)Nc2ccc(Cl)cc2C(=O)c2ccccc2)cc1	–	–	·	–	–	–	GALR2 ag confirm=–;BLA act counter=–
O=C(COc1ccccc1)Nc1ccc(Cl)cc1C(=O)c1ccccc1	–	·	·	–	–	·
CC(=O)OC(C)(C)/C=C/C(=O)[C@](C)(O)[C@H]1[C@H](O)C[C@@]2(C)[C@@H]3CC=C4[C@H](C[C@H](O)C(=O)C4(C)C)[C@]3(C)C(=O)C[C@]12C	–	·	·	–	72	·	GALR2 blk conf=87;BLA inhib ctr=102
CC(C)OP(=O)(OC(C)C)C(O)c1ccccc1F (stereo not drawn)	–	·	·	–	–	·
COc1cccc(-n2c(CN3CCN(C)CC3)nc3ccc([N+](=O)[O-])cc3c2=O)c1	–	·	·	–	–	·
Cc1ccc(Cn2cc(C=O)c(-c3ccc(C)cc3)n2)cc1	–	·	·	–	–	·
C=CCn1c(O)c(/C=C2/C=CC=N2)c(=O)[nH]c1=O	–	·	·	–	35	·	GALR2 blk conf=–;BLA inhib ctr=–
O=C(CCCN1CCC2(CC1)C(=O)NCN2c1ccccc1)c1ccc(F)cc1	16	·	–	–	–	·	GALR2 ag confirm=8.8;BLA act counter=14
O=[N+]([O-])c1cc(S(=O)(=O)c2ccc(O)c([N+](=O)[O-])c2)ccc1O	–	·	·	–	–	·
Cc1nn(Cc2ccc(Cl)cc2Cl)c(Cl)c1C(=O)NC1CCCc2ccccc21 (stereo not drawn)	–	·	·	–	–	·
Nc1cc(Cl)c2nonc2c1[N+](=O)[O-]	–	·	·	–	37	·	GALR2 blk conf=35;BLA inhib ctr=–
Brc1ccc(C2N3CCCN23)cc1 (stereo not drawn)	–	·	·	–	–	·
COc1cc(/C=C/[N+](=O)[O-])ccc1O	–	·	·	–	52	·	GALR2 blk conf=55;BLA inhib ctr=–
CN1C(=O)C(=Cc2ccccc2OCc2ccccc2Cl)C(=O)N(C)C1=O	–	·	·	–	–	·
N#CCCn1cc(C(=O)Nc2ccccc2Br)c(-c2ccc3c(c2)OCCO3)n1	–	·	·	–	–	·
N#Cc1cc2c(nc1SCC(=O)Nc1cc(Cl)ccc1Cl)C1CCN2CC1	–	–	–	–	–	–	GALR2 ag confirm=–;BLA act counter=–
CC(=O)OC1(c2ccc(C)cc2)CN2CCC1c1ccccc12 (stereo not drawn)	–	–	–	–	39	–	GALR2 blk conf=–;BLA inhib ctr=–
COc1ccc(OC)c2c1CCC1NCCOC21 (stereo not drawn)	–	·	·	–	–	·
COc1cc(/C=C(/C)[N+](=O)[O-])ccc1OCc1ccccc1Cl	11	·	·	–	–	·	GALR2 ag confirm=–;BLA act counter=–
CN(C)CCc1nc2ccccc2c(=O)n1-c1ccccc1	32	–	–	–	–	–	GALR2 ag confirm=–;BLA act counter=–
